From PubChem BioAssay
UCHL1 inh: human UCHL1 deubiquitinase inhibition; P09936; purified UCHL1, Ub-rhodamine cleavage fluorescence; inhibition, % at 20 µM; 47,000 compounds, 0.2% hits; AID 1645859
USP10 block: inhibitors of human USP10 deubiquitinase. inhibition, % at 20 µM. 47,000 compounds, 1.1% hits. Q14694. purified USP10, Ub-rhodamine fluorescence, 60 min
USP8 block: blocks human USP8 ubiquitin-rhodamine cleavage. P40818. purified USP8, Ub-rhodamine cleavage fluorescence, 30 min. inhibition, % at 20 µM. 47,000 compounds, 4.2% hits. AID 1645853
Target sequence (P40818 whole entry, looked up): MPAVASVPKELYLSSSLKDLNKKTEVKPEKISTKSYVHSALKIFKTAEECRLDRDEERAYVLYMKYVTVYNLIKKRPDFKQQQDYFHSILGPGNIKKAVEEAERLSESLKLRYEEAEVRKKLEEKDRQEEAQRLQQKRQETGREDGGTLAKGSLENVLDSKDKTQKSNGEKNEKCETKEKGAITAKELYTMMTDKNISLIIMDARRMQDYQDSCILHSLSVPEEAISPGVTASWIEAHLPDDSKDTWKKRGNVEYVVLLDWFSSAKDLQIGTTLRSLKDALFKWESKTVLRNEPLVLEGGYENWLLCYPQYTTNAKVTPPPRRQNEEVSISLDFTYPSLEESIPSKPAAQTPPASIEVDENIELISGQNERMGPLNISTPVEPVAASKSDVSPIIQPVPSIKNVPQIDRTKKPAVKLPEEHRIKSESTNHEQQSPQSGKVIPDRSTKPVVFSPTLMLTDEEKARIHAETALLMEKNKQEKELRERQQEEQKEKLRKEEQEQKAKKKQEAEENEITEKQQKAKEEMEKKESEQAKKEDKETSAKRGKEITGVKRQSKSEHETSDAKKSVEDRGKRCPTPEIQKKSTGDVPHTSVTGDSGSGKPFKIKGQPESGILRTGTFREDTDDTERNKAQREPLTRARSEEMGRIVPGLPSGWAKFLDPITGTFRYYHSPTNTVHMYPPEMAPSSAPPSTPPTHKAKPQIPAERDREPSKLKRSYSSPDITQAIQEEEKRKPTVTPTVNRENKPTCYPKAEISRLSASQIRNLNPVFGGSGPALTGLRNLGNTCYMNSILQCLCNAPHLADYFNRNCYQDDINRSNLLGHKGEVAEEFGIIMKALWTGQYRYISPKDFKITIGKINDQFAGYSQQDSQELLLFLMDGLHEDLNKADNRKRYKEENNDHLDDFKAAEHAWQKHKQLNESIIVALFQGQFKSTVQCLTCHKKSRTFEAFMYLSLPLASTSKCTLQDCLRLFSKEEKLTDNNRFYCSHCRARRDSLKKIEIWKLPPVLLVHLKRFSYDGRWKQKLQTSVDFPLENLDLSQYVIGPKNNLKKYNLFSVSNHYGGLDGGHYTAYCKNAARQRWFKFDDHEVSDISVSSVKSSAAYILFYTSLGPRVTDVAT
USP7 block: blocks human USP7 ubiquitin-rhodamine cleavage; purified USP7, Ub-rhodamine cleavage fluorescence; inhibition, % at 20 µM; 47,000 compounds, 0.3% hits; AID 1645854
The depositor's hits bear a star. An excerpt weighted towards active compounds, which were near 5% of everything screened. Cut-off read from the data, not from the text of the source: active = inhibition above about 30%; inactive = the rest.

SMILES	UCHL1 inh	USP10 block	USP8 block	USP7 block
CCOc1ccccc1NC1c2ccccc2C(=O)N1c1cccnc1 (centres undefined)	4	-2	71*	1
C/C(=C\c1ccccc1)CN1CCC(O)(c2ccc(C)cc2)CC1	4	2	34*	-1
COc1ccc(N2CCN(Cc3cc(=O)oc4cc(OC)ccc34)CC2)cc1	-1	-1	-17	0
Cc1ccccc1NC(=O)Nc1ccccc1OCc1cc(=O)n2cccc(C)c2n1	-2	40*	46*	23
CCNC(=O)c1ccc(N2CCNCC2)c(NS(=O)(=O)c2cc(C)c(C)cc2C)c1	0	-3	46*	-5
CCCCCCCc1cc(OC(=O)c2c(CCCCCCC)cc(O)cc2O[C@@H]2O[C@H](CO)[C@H](O)[C@H](O)[C@H]2O)cc(O)c1C(=O)O	69*	100*	99*	100*
Cc1ccc(CN2CC[C@@H]3[C@H]2C(=O)NC[C@H](CCC(=O)N2CCN(c4ccccn4)CC2)N3C)cc1	0	-3	8	-5
Cc1cccc(NC(=O)CCc2nnc3c(=O)n(-c4ccc(C)c(C)c4)ccn23)c1	-1	0	36*	4
Cc1ccccc1OCCN1C(=O)C2CN(C(N)=O)CCN2C1=O (centres undefined)	4	6	42*	2
COC(=O)c1ccc(COC(=O)c2cc(C)nc3ccccc23)cc1	1	-1	-1	6
Cc1ccc(C)c(NC(=O)COc2nsnc2N2CCOCC2)c1	2	1	15	0
CC1=C(C)C(c2c(-c3ccc(C)cc3)[nH]c3ccccc23)N(C(C)(C)C)C1=O (centres undefined)	13	41*	90*	32*
Cc1ccc(NC(=O)COc2ccccc2/C=C2/NC(=O)N(Cc3ccc(F)cc3)C2=O)cc1	1	36*	24	13
Oc1ccc2ccccc2c1CN1CCCC1	2	1	38*	3
c1ccc(-n2nnc(-c3noc(-c4cccnc4)n3)c2-c2ccncc2)cc1	1	-2	20	-3
O=C(Nc1ccc(F)cc1)c1noc2c1CCc1sccc1-2	2	1	-1	7
Cc1ccc(Cn2c(SCc3ccccc3C#N)nc3ccccc3c2=O)cc1	-21	-5	-23	-17
OC1CNc2nnc(-c3ccccc3)n2C1 (centres undefined)	0	-1	1	1
COc1ccc(-c2nn(-c3ccccc3)c3[nH]c(=O)c(CNCc4cccs4)cc23)cc1	7	9	82*	17
Cc1ccc(-c2ncc(C(=O)Nc3ccccc3Cl)c(-c3ccncc3)n2)cc1	-25	-10	31*	-53
O=C(COc1ccccc1-c1nnc(-c2ccccc2)o1)NCc1ccco1	19	25	84*	16
CC(OC(=O)c1cc(S(=O)(=O)Nc2ccc(S(C)(=O)=O)cc2)ccc1Cl)C(=O)Nc1ccc([N+](=O)[O-])cc1C(F)(F)F (centres undefined)	3	18	-85	1
Cc1ccnc(Sc2ncccc2O)c1	0	1	-116	0
O=C(Nc1cccnc1)c1[nH]nc2c1COc1ccccc1-2	-16	-1	-10	-33
Cc1nn(-c2ccc(Cl)cc2)c2[nH]c(=O)c(CNCCc3ccccc3)cc12	0	4	78*	0
SMILES	UCHL1 inh	USP10 block	USP8 block	USP7 block
Cc1ccc(NS(=O)(=O)c2cc(C(=O)NCc3ccncc3)ccc2C)c(C)c1	3	1	21	3
Cc1ccc(-c2c3c4n(c(-c5ccc(Cl)c(Cl)c5)cn4c2C(=O)NC2CCCCC2)CCCC3)cc1	-11	-4	44*	-15
COc1ccc(NC(=O)Cn2cc(S(=O)(=O)Cc3ccccc3)c3ccccc32)c(OC)c1	1	15	33*	11
Cc1ccc(NC(=O)CNC(=O)c2cc3ccccc3o2)cc1	1	14	-7	3
Cc1ccc(-n2nc(C)c3nc(CCC(=O)NCc4ccccc4)c(=O)n(C)c32)cc1	0	4	8	-5
Cc1cccc(-n2cnc(C(=O)NCc3ccc(F)cc3)c2)n1	2	4	34*	1
O=C(Nc1ccccc1)c1cc(C2CC2)on1	3	-3	8	5
COc1ccc(Cl)c(NC(=O)C2CC(=O)Nc3cc(-c4ccccc4)nn32)c1 (centres undefined)	4	13	32*	9
O=C(c1ccccc1)N1CCN(Cc2noc3ccccc23)CC1	1	0	0	-1
Nc1nc(SCc2ccc([N+](=O)[O-])cc2)[nH]c(=O)c1NC(=O)c1ccco1	2	24	39*	13
O=C(CSc1ncnc2c1sc1nc(-c3ccccc3)c3c(c12)CCC3)Nc1ccccn1	-5	-5	5	-3
Cc1cc(N2CCCCC2)nc2ccc(NC(=O)c3ccco3)cc12	-25	-10	58*	-35
Cc1cccc(CSc2nc(-c3ccco3)nc3c2c(=O)n(C)c(=O)n3C)c1	0	2	-3	-2
COC(=O)c1ccc(OCC2c3cc(OC)c(OC)cc3CCN2C(=O)Cc2ccc(F)cc2)cc1 (centres undefined)	9	7	36*	14
CC(=O)C1=C(O)[C@]2(O)C(=O)c3c(c(C)c4ccc(C)c(O)c4c3O)C[C@H]2[C@@H](N)C1=O	66*	-9	-42	58*
Cc1cc(NC(=O)CNc2ccccc2F)no1	-1	-1	1	-2
COc1cccc(Cn2cc(S(=O)(=O)N3CCCC3)ccc2=O)c1	-1	0	-6	0
O=c1ccc(-c2noc(-c3ccc4cc[nH]c4c3)n2)c[nH]1	-16	-3	51*	-19
COC(=O)c1ccccc1NC(=O)COC(=O)CCc1ccccc1	6	8	35*	10
CCOC(=O)c1cc2c(ccn2-c2ccc(F)cc2)n1CC(=O)N(C)C1CCCCC1	6	7	12	-8
Cc1cnnn1-c1ccc(C(=O)Nc2ccccc2F)cc1	3	-2	1	5
COC(=O)c1ccccc1NC(=O)c1sccc1Oc1ccc(F)cc1[N+](=O)[O-]	6	2	12	10
O=C(c1cnc2ccccc2c1S(=O)(=O)c1ccc(Cl)cc1)N1CCCCC1	2	0	-14	-7
Cc1ccc(N=Cc2sc(O)c3ccccc23)c(C)c1	-166	-10	-292	-144
COc1ccc(OC)c(NC(=O)C(C)N2c3cccc4cccc(c34)S2(=O)=O)c1 (centres undefined)	5	7	41*	8
COc1ccc(Cl)cc1NC(=O)Cn1c(=O)n(CCCC(=O)NCc2ccc(C)cc2)c(=O)c2sccc21	4	69*	68*	18
CN1[C@@H](CCC(=O)N2CCN(c3ccccn3)CC2)CNC(=O)[C@@H]2[C@H]1CCN2C1CCCCC1	8	0	39*	-14
